Laboratory results published in the supplement of paper PMC7366291.
Structures can show the parent of a compound that is named as a salt. ± gives the standard deviation or the standard deviation of the averaged measurements.

Tests used:
Settings in all cases: 25 µM; exposure: 24-48 hpf
[1] = system: Danio rerio Tg(wt1b:EGFP) embryo, pronephros; experiment: glomerular separation, fold change vs DMSO control; higher = glomeruli further apart (abnormal)
Method in brief: (§1)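 Features are reported as fold changes against the mean of same-day DMSO-treated embryos. Before that, values more than 2 SD away from the feature mean were excluded. The embryos, dechorionated Tg(wt1b:EGFP) zebrafish, had been exposed from 24 to 48 hpf at 28.5°C to 25 μM compound in 0.5% DMSO in HEPES-buffered E3 with 0.003% PTU, and distances and angles came from 16 manually set points on maximum projections of dorsal pronephros images in Fiji.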

[2] = system: Danio rerio Tg(wt1b:EGFP) embryo, pronephros; experiment: glomerular width (mean of left and right), fold change vs DMSO control; higher = wider glomerulus
Method in brief: as §1

[3] = system: Danio rerio Tg(wt1b:EGFP) embryo, pronephros; experiment: fraction of imaged embryos annotated as normal kidney; higher = less nephrotoxic; extreme values may be limits of the assay
Method in brief: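 The read-out is the proportion of embryos in each treatment manually annotated as normal-kidney. Exposure ran from 24 to 48 hpf at 28.5°C in 12-well plates, using dechorionated Tg(wt1b:EGFP) zebrafish embryos in 5 mM HEPES-buffered E3 with 0.003% PTU, 0.5% DMSO and 25 μM compound. For imaging, larvae were anaesthetised with tricaine, positioned dorsally in agarose-filled 96-well plates and captured by widefield fluorescence (470 nm, 10 z-slices), with scoring done on maximum projections.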

[4] = system: Danio rerio Tg(wt1b:EGFP) embryo, pronephros; experiment: pronephric angle neck segment to proximal convoluted tubule (mean of left and right), fold change vs DMSO control; higher = larger pronephric angle
Method in brief: as §1

Row | SMILES | glomerular separation [1] | glomerular width [2] | fraction of imaged embryos annotated as normal kidney [3] | pronephric angle neck segment [4]
1 | C[C@]12CC[C@@H]3c4ccc(O)cc4CC[C@H]3[C@@H]1CCC2=O [Estrone] | 0.922 ± 0.35 | 0.983 ± 0.0046 | 1 | 1.05 ± 0.019
2 | NC[C@@H]1O[C@@H](O[C@H]2[C@H](O)[C@@H](O[C@H]3O[C@H](CO)[C@@H](O)[C@H](N)[C@H]3O)[C@H](N)C[C@@H]2N)[C@@H](O)[C@H](O)[C@H]1O [Kanamycin A sulfate] | 1.07 ± 0.33 | 1.01 ± 0.046 | 0.667 | 1.01 ± 0.052
3 | COC(=O)Nc1nc2ccc(SC(C)C)cc2[nH]1 [Methiazole] | 3.98 ± 1.2 | 0.49428 ± 0.00044 | 0 | 1.95 ± 0.046
4 | O=C1CCC(N2C(=O)c3ccccc3C2=O)C(=O)N1 (stereo unspecified) [Thalidomide] | 0.439 ± 0.097 | 1.21 ± 0.078 | 0.917 | 0.748 ± 0.037
5 | C[C@@H]1C[C@H]2[C@@H]3C[C@H](F)C4=CC(=O)C=C[C@]4(C)[C@@]3(F)[C@@H](O)C[C@]2(C)[C@@]1(O)C(=O)COC(=O)C(C)(C)C [Flumethasone pivalate] | 1.2 ± 0.37 | 1.04 ± 0.015 | 0.25 | 0.989 ± 0.0085
6 | CC(=O)Oc1cc(C(F)(F)F)ccc1C(=O)O [Triflusal] | 1.26 ± 0.59 | 0.901 ± 0.012 | 0.917 | 1.02 ± 0.031
7 | C#C[C@]1(O)CC[C@H]2[C@@H]3CCC4=CCCC[C@@H]4[C@H]3CC[C@@]21C [Lynestrenol] | 0.801 ± 0.38 | 0.994 ± 0.054 | 0.917 | 1.02 ± 0.051
8 | CC(=O)Nc1ccc(CC(=O)O)cc1 [Actarit] | 1.05 ± 0.28 | 1.116 ± 0.0018 | 0.667 | 0.998 ± 0.049
9 | CC[C@H](C)C(=O)O[C@H]1CCC=C2C=C[C@H](C)[C@H](CC[C@@H]3C[C@@H](O)CC(=O)O3)[C@H]21 [Mevastatin] | 4.87 ± 2.8 | 0.798 ± 0.046 | 0 | 1.73 ± 0.056
10 | CCCC(C(=O)OCCN(CC)CC)(c1ccccc1)c1ccccc1 [Proadifen hydrochloride] | 0.771 ± 0.16 | 1.09 ± 0.071 | 0.889 | 1.03 ± 0.037
11 | O=C(O)COCCN1CCN(C(c2ccccc2)c2ccc(Cl)cc2)CC1 (stereo unspecified) [Cetirizine dihydrochloride] | 0.855 ± 0.18 | 1.09 ± 0.012 | 1 | 1.03 ± 0.011
12 | CCOC(=O)C1=C(C)NC(C)=C(C(=O)OC)C1c1cccc(Cl)c1Cl (stereo unspecified) [Felodipine] | 5.36 ± 2.5 | 0.634 ± 0.029 | 0 | 1.44 ± 0.022
13 | C[C@]12CCC(=O)C=C1CC[C@@H]1[C@@H]2C(=O)C[C@@]2(C)[C@H]1CC[C@]2(O)C(=O)CO [Cortisone] | 1.08 ± 0.37 | 1.13 ± 0.017 | 0.917 | 1.031 ± 0.0011
14 | CC(C)N1CCN(c2ccc(OCC3COC(Cn4cncn4)(c4ccc(Cl)cc4Cl)O3)cc2)CC1 (stereo unspecified) [Terconazole] | 0.864 ± 0.17 | 1.0642 ± 0.00066 | 1 | 0.948 ± 0.017
15 | CC(C)NCC(O)COc1ccc(CCOCC2CC2)cc1 (stereo unspecified) [Betaxolol hydrochloride] | 1.15 ± 0.6 | 1 ± 0.065 | 1 | 0.987 ± 0.025
16 | COCC1=C(C(=O)OC(C)OC(=O)OC(C)C)N2C(=O)[C@@H](NC(=O)/C(=N\OC)c3csc(N)n3)[C@H]2SC1 (stereo partly specified) [Cefpodoxime proxetil] | 1.06 ± 0.52 | 0.893 ± 0.055 | 1 | 1.05 ± 0.054
17 | Nc1ccc(S(=O)(=O)Nc2ncccn2)cc1 [Sulfadiazine] | 0.947 ± 0.41 | 1.03 ± 0.031 | 0.917 | 0.9587 ± 0.0092
18 | COc1c(N2C[C@@H]3CCCN[C@@H]3C2)c(F)cc2c(=O)c(C(=O)O)cn(C3CC3)c12 [Moxifloxacin] | 0.919 ± 0.39 | 0.971 ± 0.024 | 0.909 | 0.998 ± 0.029
19 | Clc1ccc(C(Cn2ccnc2)OCc2c(Cl)cccc2Cl)c(Cl)c1 (stereo unspecified) [Isoconazole] | 3.36 ± 1.9 | 0.669 ± 0.052 | 0.167 | 1.64 ± 0.076
20 | CN(C)[C@@H]1C(O)=C(C(N)=O)C(=O)[C@@]2(O)C(O)=C3C(=O)c4c(O)cccc4[C@@](C)(O)[C@H]3[C@H](O)[C@@H]12 [Oxytetracycline dihydrate] | 1.22 ± 0.44 | 0.955 ± 0.036 | 0.909 | 0.9153 ± 0.0078
21 | O=c1[nH]c(=O)n([C@H]2C[C@H](O)[C@@H](CO)O2)cc1C(F)(F)F [Trifluridine] | 0.965 ± 0.28 | 0.9839 ± 0.0047 | 0.917 | 0.99 ± 0.013
22 | O=C1CN(/N=C/c2ccc([N+](=O)[O-])o2)C(=O)N1 [Nitrofurantoin] | 0.915 ± 0.35 | 1.04 ± 0.012 | 0.833 | 0.968 ± 0.015
23 | Cc1ccc(S(=O)(=O)NC(=O)NN2CC3CCCC3C2)cc1 (stereo unspecified) [Gliclazide] | 0.87 ± 0.46 | 1.05 ± 0.021 | 0.917 | 0.982 ± 0.011
24 | CNCC(O)c1ccc(OC(=O)C(C)(C)C)c(OC(=O)C(C)(C)C)c1 (stereo unspecified) [Dipivefrin hydrochloride] | 0.794 ± 0.16 | 1.04 ± 0.036 | 0.833 | 1.03 ± 0.081
